Some test systems named below: RPMI-8226 leukemia; OVCAR-8 ovarian; OVCAR-5 ovarian; OVCAR-4 ovarian; SK-OV-3 ovarian; IGROV1 ovarian; HS 578T breast; NCI/ADR-RES ovarian; T-47D breast; OVCAR-3 ovarian.
Common to all, as to experiment: NCI-60 one-dose screen, 48 h (100 = growth as untreated, 0 = no growth, -100 = all killed)
What all share (conditions): 10 µM unless noted

This is part of a sample that, as a whole, favours compounds with a hit. Of some 83,000 tested, about 20% had one in any assay.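 Growth was measured after 48 h exposure to one concentration of compound in 96-well plates. Values under 10 count as active.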 Unmarked numbers belong to inactive results. The source made the active and inactive calls.

For the compound `CN(CCc1ccccc1)C(=S)N(C(=O)c1ccc([N+](=O)[O-])cc1)c1ccc(Cl)cc1`, the growth was -15.8% (active) in the test on RPMI-8226 leukemia; 99.3% in the test with OVCAR-8 ovarian; 100% in the test with OVCAR-5 ovarian; 86.3% in the test on OVCAR-4 ovarian; 102% in the test with SK-OV-3 ovarian; 105% in the test with IGROV1 ovarian. The figures for the growth in the test with HS 578T breast, in the test on NCI/ADR-RES ovarian and with T-47D breast were 95.2%, 98.4% and 68%, respectively.
In the case of `COc1c(B(O)O)cccc1-c1nc2ccc3[nH]ncc3c2c2c1C1CCC2C1` (stereo not drawn), the growth in the test on RPMI-8226 leukemia was 39.7%; with OVCAR-8 ovarian, 59.9%; in the test with OVCAR-5 ovarian it was 113%; in the test with OVCAR-4 ovarian, 115%; with SK-OV-3 ovarian it was 39.8%; in the test on IGROV1 ovarian, 76.1%. Also, the growth in the test on HS 578T breast was 40.8%; with NCI/ADR-RES ovarian, 78.8%; with T-47D breast, 101%.
For the compound `O=S(=O)(c1ccccc1)n1cc2c(c1-c1ccccc1)CCc1sc(Nc3ccccc3)nc1-2`, the growth is 67.7% with RPMI-8226 leukemia; 79.8% in the test on OVCAR-8 ovarian; 94.4% in the test on OVCAR-5 ovarian; 75.2% in the test on OVCAR-4 ovarian; 99.7% in the test on SK-OV-3 ovarian; 115% in the test with IGROV1 ovarian. The growth in the test with HS 578T breast was 98.3%; with NCI/ADR-RES ovarian, 76.8%; in the test with T-47D breast it was 64.1%.
With `CN(O)c1nc(N(C)O)nc(N2CCOCC2)n1`, the growth in the test on RPMI-8226 leukemia is 36.8%; in the test with OVCAR-8 ovarian, 33.8%; in the test on OVCAR-5 ovarian, 68.9%; in the test with OVCAR-4 ovarian it was 1.09% (active); in the test with SK-OV-3 ovarian, 8.47% (active); in the test on IGROV1 ovarian, 20.1%. Also, the growth in the test on HS 578T breast was 75.9%; in the test on NCI/ADR-RES ovarian it was 21.6%; in the test on T-47D breast it was 40.9%.
As to `CCOC(=O)c1sc(-c2ccc(OS(=O)(=O)c3ccccc3[N+](=O)[O-])c(C=O)c2)nc1C`, the growth is 37.2% with RPMI-8226 leukemia; 56.5% with OVCAR-8 ovarian; 73.6% in the test with OVCAR-5 ovarian; 33% in the test with OVCAR-4 ovarian; 117% in the test with SK-OV-3 ovarian; 3.88% (active) with IGROV1 ovarian. The growth with HS 578T breast was 96.3%; in the test with NCI/ADR-RES ovarian, 61.6%; with T-47D breast it was 28.4%.
Turning to `CCCCc1c(CCC)c(=N)c2ccccc2n1C`, the growth with RPMI-8226 leukemia is 29.9%; with OVCAR-8 ovarian, 65.5%; with OVCAR-5 ovarian it was 99.6%; in the test with OVCAR-4 ovarian, 73.4%; in the test on SK-OV-3 ovarian, 99.1%; in the test with OVCAR-3 ovarian, 90.9%. Further, the figures for the growth with HS 578T breast, in the test on NCI/ADR-RES ovarian and in the test on T-47D breast were 122%, 85.4% and 85.9%, respectively.
As to `O=C(Nc1ccc(N2CCNCC2)cn1)c1[nH]ncc1Nc1ncnc2sc3c(c12)CCC3`, the growth is -38.2% (active) in the test with RPMI-8226 leukemia; -38.9% (active) with OVCAR-8 ovarian; 20.7% in the test with OVCAR-5 ovarian; -53.6% (active) with OVCAR-4 ovarian; 79.8% with SK-OV-3 ovarian; -39.3% (active) in the test with OVCAR-3 ovarian. In addition, the growth is 73% in the test with HS 578T breast, 42.6% with NCI/ADR-RES ovarian and 43.8% in the test on T-47D breast.
In the case of `Nc1ccc(C2c3ccccc3Oc3ccccc32)cc1`, the growth in the test with RPMI-8226 leukemia was 94%; with OVCAR-8 ovarian, 102%; with OVCAR-5 ovarian it was 101%; in the test with OVCAR-4 ovarian, 105%; with SK-OV-3 ovarian it was 98.3%; with IGROV1 ovarian, 91.8%. The growth with OVCAR-3 ovarian is 96.4%; in the test on NCI/ADR-RES ovarian it was 100%; in the test with T-47D breast, 84.1%.
For the compound `COc1ccc(C2C3=C(COC3=O)N(CCO)c3cc4c(cc32)OCCO4)cc1` (stereo not drawn), the growth with RPMI-8226 leukemia is 99.9%; with OVCAR-8 ovarian, 84.6%; in the test on OVCAR-5 ovarian it was 99.8%; in the test with OVCAR-4 ovarian it was 98.8%; in the test on SK-OV-3 ovarian, 86.5%; in the test with IGROV1 ovarian, 80.7%. In addition, the growth is 71.6% in the test with HS 578T breast, 95.5% in the test on NCI/ADR-RES ovarian and 80.4% in the test with T-47D breast.
In the case of `N#C/C(=C\c1c(-c2ccccc2)[nH]c2ccccc12)S(=O)(=O)c1ccccc1`, the growth was -43.1% (active) in the test on RPMI-8226 leukemia; 43.3% in the test on OVCAR-8 ovarian; 75.1% in the test on OVCAR-5 ovarian; 83% in the test with OVCAR-4 ovarian; 30.5% in the test on SK-OV-3 ovarian; -27.9% (active) with OVCAR-3 ovarian. The values for the growth in the test with HS 578T breast, in the test on NCI/ADR-RES ovarian and in the test on T-47D breast were 15.9%, 7.91% (active) and 38.9%, respectively.
For the compound `Clc1ccc(Nc2scc3[n+]2CCC3)cc1`, the growth in the test on RPMI-8226 leukemia is 98.5%; with OVCAR-8 ovarian, 103%; in the test on OVCAR-5 ovarian it was 96.5%; with OVCAR-4 ovarian, 88.9%; in the test on SK-OV-3 ovarian, 97.7%; in the test on OVCAR-3 ovarian, 101%. The values for the growth in the test on HS 578T breast, in the test with NCI/ADR-RES ovarian and in the test on T-47D breast were 100%, 96.8% and 89.7%, respectively.
As for `COc1ccccc1C(=O)/C=C/c1ccccc1`, the growth is -2.98% (active) in the test with RPMI-8226 leukemia; 78.1% in the test on OVCAR-8 ovarian; 101% with OVCAR-5 ovarian; 88.6% with OVCAR-4 ovarian; 90.3% with SK-OV-3 ovarian; 85.7% with IGROV1 ovarian. In addition, the growth was 76.4% in the test on NCI/ADR-RES ovarian and 81.4% in the test with T-47D breast.
Take `CC(=O)O[C@@H]1/C=C/C(=O)N[C@@H](C)CCC/C=C/[C@@H]2CCC[C@H]21`: the growth is 87.5% in the test on RPMI-8226 leukemia; 99.4% in the test with OVCAR-8 ovarian; 87.8% in the test with OVCAR-5 ovarian; 109% in the test with OVCAR-4 ovarian; 103% in the test on SK-OV-3 ovarian; 106% in the test on OVCAR-3 ovarian. The growth in the test on HS 578T breast is 133%; in the test with NCI/ADR-RES ovarian it was 101%; in the test on T-47D breast, 98.6%.
`O=C1C(Cl)=C(NCc2ccco2)C(=O)c2ccccc21`: the growth was 38.9% in the test with RPMI-8226 leukemia; 93.7% with OVCAR-8 ovarian; 116% with OVCAR-5 ovarian; 85.4% in the test on OVCAR-4 ovarian; 115% in the test with SK-OV-3 ovarian; 57.6% in the test with IGROV1 ovarian. Also, the growth is 89.6% with HS 578T breast, 84.6% with NCI/ADR-RES ovarian and 69.1% in the test on T-47D breast.
Turning to `O=C(c1ccccc1)N(C(=S)NCCc1ccc(Cl)cc1)c1ccccc1`, the growth in the test on RPMI-8226 leukemia is -30.9% (active); with OVCAR-8 ovarian, 105%; in the test on OVCAR-5 ovarian, 91.2%; in the test with OVCAR-4 ovarian, 96.9%; with SK-OV-3 ovarian, 114%; with IGROV1 ovarian, 102%. The growth in the test on NCI/ADR-RES ovarian was 99%; in the test on T-47D breast it was 59.6%.

The record behind these values is PubChem BioAssay (NCI).
